Source: PubChem BioAssay (EPA / NIEHS)
Activity calls are given as the source filed them. How the source made its calls: active means hit-call score of the fitted dose curve at least 0.9, where 1 is the maximum; inactive means score below 0.9.

Key:
Conditions in all cases: mRNA level, 48 h; actives raise or lower the signal
[1] = read-out: Tumor necrosis factor receptor superfamily member 6 (Homo sapiens) (UniProt P25445); assay: LTEA_HepaRG_FAS: Life Technologies and Expression Analysis (LTEA) Assay for Fas cell surface death receptor (FAS) using HepaRG (AID 2283447)
Method in brief: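 FAS transcript level was measured by TaqMan qRT-PCR against three housekeeping genes after 48 h chemical exposure. Cells were HepaRG, 0.5% DMSO vehicle, with a top concentration of 100 uM and half-log dilutions over eight points, in duplicate.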

[2] = read-out: Fatty acid synthase (Homo sapiens) (UniProt P49327); assay: LTEA_HepaRG_FASN: Life Technologies and Expression Analysis (LTEA) Assay for Fatty Acid Synthase (FASN) using HepaRG (AID 2283448)
Method in brief: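 Cells were plated, cultured 48 h, switched to serum-free induction medium, then dosed in duplicate (max 100 uM, half-log dilutions, 0.5% DMSO) for 48 h. RNA was then isolated and FASN quantified by qRT-PCR.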

[3] = read-out: Cyclin D2 (CCND2), CCND2 (gene 894); assay: LTEA_HepaRG_CCND2: Life Technologies and Expression Analysis (LTEA) Assay for Cyclin D2 (CCND2) using HepaRG (AID 2283449)
Method in brief: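 CCND2 transcript levels, quantified by qRT-PCR and normalised to three housekeeping genes, were fitted bidirectionally against 0.5% DMSO. HepaRG cultures were dosed 48 h in duplicate with an 8-point half-log series up to 100 uM.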

[4] = read-out: Cyclin Dependent Kinase Inhibitor 1A (CDKN1A), CDKN1A (gene 1026); assay: LTEA_HepaRG_CDKN1A: Life Technologies and Expression Analysis (LTEA) Assay for Cyclin Dependent Kinase Inhibitor 1A (CDKN1A) using HepaRG (AID 2283450)
Method in brief: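 Differentiated human HepaRG cells, pre-cultured 48 h, were exposed in duplicate for 48 h in serum-free induction medium to eight half-log concentrations up to 100 uM (0.5% DMSO). CDKN1A mRNA was measured by qRT-PCR, normalized to ACTB/GAPDH/POLR2A, bidirectionally fitted versus DMSO.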

[5] = read-out: Cyclin D1 (CCND1), CCND1 (gene 595); assay: LTEA_HepaRG_CCND1: Life Technologies and Expression Analysis (LTEA) Assay for Cyclin D1 (CCND1) using HepaRG (AID 2283451)
Method in brief: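 Differentiated human HepaRG cells in serum-free induction medium were exposed 48 h to eight half-log concentrations up to 100 uM in 0.5% DMSO; mRNA quantified by TaqMan qRT-PCR, normalized to ACTB, GAPDH, POLR2A, fitted bidirectionally versus DMSO.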

[6] = read-out: catalase (CAT), CAT (gene 847); assay: LTEA_HepaRG_CAT: Life Technologies and Expression Analysis (LTEA) Assay for catalase (CAT) using HepaRG (AID 2283452);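 on AC50: TaqMan qRT-PCR signal normalized to ACTB GAPDH and POLR2A housekeeping genes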
Method in brief: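 Expression of CAT was quantified by TaqMan qRT-PCR with ACTB/GAPDH/POLR2A normalization after 48 h chemical exposure of HepaRG. Eight-point half-log series, top 100 uM, in 0.5% DMSO; gain or loss fitted against vehicle.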

[7] = read-out: Cytochrome P450 (CYP1A1), CYP1A1 (gene 1543); assay: LTEA_HepaRG_CYP1A1: Life Technologies and Expression Analysis (LTEA) Assay for Cytochrome P450 (CYP1A1) using HepaRG (AID 2283454)
Method in brief: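 Differentiated HepaRG cells in serum-free induction medium were exposed in duplicate for 48 h to eight half-log concentrations up to 100 uM in 0.5% DMSO. CYP1A1 mRNA was quantified by TaqMan qRT-PCR, normalized to ACTB, GAPDH and POLR2A.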

[8] = read-out: CFLAR gene, CFLAR (gene 8837); assay: LTEA_HepaRG_CFLAR: Life Technologies and Expression Analysis (LTEA) Assay for CFLAR gene using HepaRG (AID 2283455)
Method in brief: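 Transcript level by qRT-PCR (normalized to ACTB, GAPDH and POLR2A) after 48 h chemical exposure of HepaRG cells, top concentration 100 uM with half-log steps, 0.5% DMSO vehicle, duplicates; fitted bidirectionally against DMSO baseline.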

[9] = read-out: Forkhead box O1 (FOXO1), FOXO1 (gene 2308); assay: LTEA_HepaRG_FOXO1: Life Technologies and Expression Analysis (LTEA) Assay for Forkhead box O1 (FOXO1) using HepaRG (AID 2283456)
Method in brief: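 FOXO1 transcript quantified by qRT-PCR after 48 h chemical exposure (top 100 uM, half-log steps, 0.5% DMSO) of HepaRG cells, housekeeping-normalized (ACTB/GAPDH/POLR2A). Changes fitted in both directions relative to vehicle.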

Fatty acid synthase (Homo sapiens), sequence (P49327 whole entry, looked up): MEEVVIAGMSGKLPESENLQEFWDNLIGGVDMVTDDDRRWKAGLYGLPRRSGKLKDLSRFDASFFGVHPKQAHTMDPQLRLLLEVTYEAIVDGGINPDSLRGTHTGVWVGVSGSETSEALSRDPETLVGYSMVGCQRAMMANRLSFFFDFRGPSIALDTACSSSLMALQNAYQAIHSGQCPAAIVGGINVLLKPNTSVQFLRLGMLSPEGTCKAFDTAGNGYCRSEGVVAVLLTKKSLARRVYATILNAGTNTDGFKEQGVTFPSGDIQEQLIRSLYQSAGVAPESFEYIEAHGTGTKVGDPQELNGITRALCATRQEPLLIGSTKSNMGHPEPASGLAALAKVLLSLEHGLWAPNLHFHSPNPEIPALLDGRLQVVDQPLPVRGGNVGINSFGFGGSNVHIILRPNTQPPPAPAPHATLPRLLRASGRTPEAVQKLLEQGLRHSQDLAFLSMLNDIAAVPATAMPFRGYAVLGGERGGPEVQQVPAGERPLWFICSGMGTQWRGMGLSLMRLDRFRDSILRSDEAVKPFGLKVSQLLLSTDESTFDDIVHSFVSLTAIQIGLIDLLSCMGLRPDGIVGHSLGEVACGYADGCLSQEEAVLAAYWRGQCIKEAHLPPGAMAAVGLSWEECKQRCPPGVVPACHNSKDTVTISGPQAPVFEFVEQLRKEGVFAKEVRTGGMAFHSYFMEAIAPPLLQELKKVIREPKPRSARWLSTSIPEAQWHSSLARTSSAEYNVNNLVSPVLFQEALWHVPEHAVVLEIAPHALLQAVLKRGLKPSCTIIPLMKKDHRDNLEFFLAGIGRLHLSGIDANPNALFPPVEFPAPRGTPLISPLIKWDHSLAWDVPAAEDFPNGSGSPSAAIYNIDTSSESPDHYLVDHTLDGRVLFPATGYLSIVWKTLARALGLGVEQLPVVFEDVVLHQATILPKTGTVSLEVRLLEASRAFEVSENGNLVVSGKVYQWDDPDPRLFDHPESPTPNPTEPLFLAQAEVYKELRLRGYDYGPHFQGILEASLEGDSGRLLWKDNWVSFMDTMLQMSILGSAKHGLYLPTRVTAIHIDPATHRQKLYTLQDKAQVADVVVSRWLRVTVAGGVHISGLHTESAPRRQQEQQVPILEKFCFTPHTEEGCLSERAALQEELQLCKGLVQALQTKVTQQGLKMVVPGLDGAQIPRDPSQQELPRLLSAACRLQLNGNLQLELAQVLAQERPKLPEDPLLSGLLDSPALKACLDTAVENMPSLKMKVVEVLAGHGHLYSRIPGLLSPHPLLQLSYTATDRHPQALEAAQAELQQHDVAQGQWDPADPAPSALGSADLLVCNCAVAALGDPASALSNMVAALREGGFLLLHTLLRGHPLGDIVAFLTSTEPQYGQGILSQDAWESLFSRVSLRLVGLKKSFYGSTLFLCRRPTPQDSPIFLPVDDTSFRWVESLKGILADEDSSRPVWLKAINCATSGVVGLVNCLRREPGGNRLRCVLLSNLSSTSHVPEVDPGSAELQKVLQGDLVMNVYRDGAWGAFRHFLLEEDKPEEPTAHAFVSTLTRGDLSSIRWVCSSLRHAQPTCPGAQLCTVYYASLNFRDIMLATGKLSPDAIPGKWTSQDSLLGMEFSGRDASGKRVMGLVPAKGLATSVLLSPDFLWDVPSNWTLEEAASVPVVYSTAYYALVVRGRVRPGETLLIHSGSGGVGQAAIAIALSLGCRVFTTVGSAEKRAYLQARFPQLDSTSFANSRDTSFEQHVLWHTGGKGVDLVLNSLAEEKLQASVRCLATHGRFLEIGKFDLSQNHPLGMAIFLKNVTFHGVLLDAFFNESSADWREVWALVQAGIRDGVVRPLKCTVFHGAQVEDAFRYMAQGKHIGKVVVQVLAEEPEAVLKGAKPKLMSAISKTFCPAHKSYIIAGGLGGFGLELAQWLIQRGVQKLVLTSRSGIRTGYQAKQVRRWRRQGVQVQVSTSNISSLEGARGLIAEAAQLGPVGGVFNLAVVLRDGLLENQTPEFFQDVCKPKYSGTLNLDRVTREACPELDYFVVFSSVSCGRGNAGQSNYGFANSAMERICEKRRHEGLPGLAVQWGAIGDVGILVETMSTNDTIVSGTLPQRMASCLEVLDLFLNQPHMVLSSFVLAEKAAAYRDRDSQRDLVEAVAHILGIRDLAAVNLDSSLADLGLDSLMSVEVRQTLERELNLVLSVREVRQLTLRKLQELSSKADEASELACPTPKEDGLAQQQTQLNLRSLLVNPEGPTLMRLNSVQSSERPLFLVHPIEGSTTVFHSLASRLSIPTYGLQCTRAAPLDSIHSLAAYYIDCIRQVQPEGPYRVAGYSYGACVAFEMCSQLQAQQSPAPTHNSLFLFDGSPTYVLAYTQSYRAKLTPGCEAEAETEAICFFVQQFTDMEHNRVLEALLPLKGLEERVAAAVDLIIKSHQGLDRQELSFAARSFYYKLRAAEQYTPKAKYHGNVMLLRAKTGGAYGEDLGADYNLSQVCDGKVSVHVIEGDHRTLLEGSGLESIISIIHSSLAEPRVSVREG

SMILES | outcome [1] | outcome [2] | outcome [3] | outcome [4] | outcome [5] | outcome [6] | outcome [7] | outcome [8] | outcome [9] | AC50 [7] | AC50 [2] | AC50 [4] | AC50 [6] | AC50 [8]
FC(F)(F)C(F)(F)C(F)(F)C(F)(F)C(F)(F)C(F)(F)CCI | inactive | inactive | inactive | inactive | inactive | inactive | inactive | inactive | inactive | – | – | – | – | –
CCCCCCCCCCCCCCCC | inactive | inactive | inactive | inactive | inactive | inactive | – | inactive | inactive | 50 µM (active) | – | – | – | –
CCCCCCOCCO | inactive | inactive | inactive | inactive | inactive | inactive | – | inactive | inactive | 50 µM (active) | – | – | – | –
CC1(C)NC(=O)NC1=O | inactive | inactive | inactive | inactive | inactive | inactive | inactive | inactive | inactive | – | – | – | – | –
CNCc1cc(F)ccc1Oc1ccc(Cl)c(Cl)c1 | inactive | – | inactive | – | inactive | – | inactive | – | inactive | – | 50 µM (active) | 20.5 µM (active) | 82.8 µM (active) | 12.1 µM (active)
O=C(O)Cc1ccccc1Nc1c(Cl)cccc1Cl | inactive | inactive | – | inactive | inactive | inactive | – | inactive | inactive | 76.4 µM (active) | – | – | – | –
CCCCCCCCCCCCCO | inactive | inactive | inactive | inactive | inactive | inactive | inactive | inactive | inactive | – | – | – | – | –
